High-throughput results from PubChem.
Wnt bcat act = activates Wnt/beta-catenin signaling in a reporter cell assay | AID 743398 | 300,000 tested, 1.2% active | activator, plate reader | activation, % at 9.35 µM; in the data active means activation above about 30%, passing the limit was not always enough; inconclusive means no clear call, values can overlap the other calls;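 further: 0% = neutral control wells and 100% = positive control wells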
MITF TRPM1 HTS = increases MITF-driven TRPM1 promoter luciferase signal; 300,000 tested, 0.75% active; activation, % at 12.5 µM; SK-MEL-5 TRPM1-promoter luciferase, 24 h; % of positive control, neutral wells = 0;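 active means mean activation of at least 80% with every replicate also reaching 80%; inconclusive means mean reaches 80% but some replicate falls short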;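 further: 0% = neutral control wells and 100% = parthenolide positive control wells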
PfHsp90 yeast 2 = inhibits growth of yeast expressing Plasmodium falciparum Hsp90; 310,000 tested, 0.32% active; inhibition, % at 9.4 µM; S. cerevisiae expressing PfHsp90, BacTiter-Glo ATP, 48 h; yeast lacking PDR1 and PDR3 efflux regulators;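 active means every replicate shows inhibition above about 80%, whatever the replicate mean, limit read from the data; inconclusive means mean inhibition reaches the set limit but some replicate falls short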;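 further: 0% = DMSO neutral controls and 100% = 20 µM radicicol positive controls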
Vif inh = HIV Vif inhibition; HEK293T cells, Vif self-association by quenched fluorescence, imaging, 24 h; inhibition, % at 7.49 µM; 340,000 tested, 0.35% active; in the data active means inhibition above about 50%, passing the limit was not always enough; inconclusive means no clear call, values can overlap the other calls; inactive means below about 31%
Glyco luc inh = blocks N-linked glycosylation in D54 reporter cells; 360,000 tested, 0.23% active; D54 ERlucT glycosylation luciferase reporter, 24 h; percent of 100 nM tunicamycin response; reporter increase, % at 12.5 µM; AID 588692;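 active means mean luciferase reporter signal, scaled so untreated is 0 and the glycosylation-blocking control 100, at or above a set limit in every replicate; inconclusive means mean reaches the limit but not every replicate does; inactive means mean below the limit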;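 further: luciferase carries N-glycosylation sites so blocking glycosylation raises the light; 0% = median of neutral control wells and 100% = median of 100 nM tunicamycin wells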
esBAF inh = inhibitors of esBAF chromatin remodeling in mouse ES cells; 350,000 tested, 2% active; AID 602393; Bmi1-luciferase knock-in reporter, 24 h; 100% = twice the neutral-well signal; reporter increase, % at 12.5 µM; in the data active means activation above about 40%; inconclusive means no clear call, values can overlap the other calls;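 further: 0% = median of the plate's neutral control wells and 100% = double that signal; a rise in the Bmi1 reporter signal indicates esBAF inhibition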
* hit, by the source's call; ? = inconclusive; · = no result given. Rows were chosen to be rich in hits. Some 3% of all compounds tested hit in one or more screens of this group.

SMILES | Wnt bcat act | MITF TRPM1 HTS | PfHsp90 yeast 2 | Vif inh | Glyco luc inh | esBAF inh
N#C/C(=C\c1ccc(N2CCOCC2)o1)C(=O)NCCc1ccccc1 | -2.1 | 15.0 | -20.6 | · | 0.9 | 8.1
Cc1nnc(SCC(=O)Nc2sc3c(c2C(N)=O)CCCC3)[nH]c1=O | · | · | · | 8.6 | -2.9 | 6.6
C[C@H]1CN([C@@H](C)CO)C(=O)Cc2cc(NC(=O)Cc3ccccc3)ccc2O[C@@H]1CN(C)S(=O)(=O)c1ccccc1 | · | · | · | · | · | -1.8
CC1CCCCC12NC(=O)N(CC(=O)OCc1ccccc1F)C2=O (stereo not drawn) | -0.6 | 0.8 | -1.1 | 5.8 | 0.2 | 0.7
c1ccc(-c2noc(COc3ccc4c(c3)OCO4)n2)cc1 | · | 97.4* | 8.4 | · | 0.2 | 63.0*
O=C1c2ccccc2NC(c2ccccn2)N1c1ccc(Cl)cc1 (stereo not drawn) | · | 76.4 | 3.9 | 3.5 | -1.0 | 60.7*
Cc1noc(C)c1NC(=O)N(C)C[C@H]1OCCCC[C@@H](C)Oc2ccc(NC(=O)CCC(F)(F)F)cc2C(=O)N([C@H](C)CO)C[C@H]1C | · | · | · | · | · | 1.1
CSc1sccc1/C=N/O | 0.5 | 0.0 | -6.5 | -7.5 | 0.8 | ·
COc1ccc(OC)c(/C=C2\Oc3cc(OCC(=O)N4CC(O)C[C@H]4C(=O)O)ccc3C2=O)c1 (stereo partly drawn) | -1.9 | 7.4 | -1.9 | -0.9 | -0.6 | -0.3
CC(=O)Nc1ccc(NC(=O)C(C)OC(=O)CCCN2C(=O)c3cccc4cccc(c34)C2=O)cc1 (stereo not drawn) | 2.6 | 6.1 | · | -3.1 | -0.5 | -5.8
Cc1[nH]n(-c2ccccc2)c(=O)c1C(C[N+](=O)[O-])c1ccccc1Cl (stereo not drawn) | · | -8.2 | -52.2 | -4.6 | -2.9 | 7.8
O=C(O)COn1c(-c2ccccc2)nc2ccc([N+](=O)[O-])cc21 | 12.4 | 59.4 | -14.5 | -9.2 | -1.6 | 48.7*
CCc1ccc(-c2cn3c(n2)SCC3)cc1 | 13.8 | 63.6 | 24.0 | · | -5.3 | 29.1
Cc1ccc2nc(-c3ccc(SCC(=O)Nc4ccc5c(c4)OCCO5)nc3)[nH]c2c1 | · | ? | -33.3 | -1.3 | -0.6 | ·
COCCN1CCN(C(=O)c2cc(COc3cc(C)ccc3C)on2)CC1 | 1.0 | 45.2 | -6.0 | -2.2 | 0.1 | 72.7*
Fc1ccc(N/N=C/C=C/c2ccccc2)c(F)c1 | 12.5 | 46.4 | 12.2 | 8.8 | -1.3 | 51.0*
CC(C)(C)C1C/C(=C/c2ccccn2)C(=O)/C(=C/c2ccccn2)C1 (stereo not drawn) | · | -100.8 | 99.9* | 16.3 | -23.0 | -86.4
O=C(NNC(=O)C1CCCN(S(=O)(=O)c2ccc3ccccc3c2)C1)C1CC1 (stereo not drawn) | 0.1 | -0.7 | 16.1 | -12.5 | 0.6 | ·
O=C(NC(=S)NCCc1ccccc1)c1ccccc1 | 6.6 | 37.3 | · | -15.1 | 1.0 | 66.8*
Fc1ccccc1CN1CCCN(C(=S)Nc2cccc(Cl)c2)C1 | 3.8 | -6.3 | -7.8 | -3.8 | -0.8 | -3.9
Fc1ccc(-c2nc3ccccc3[nH]2)cc1 | 58.3* | 67.1 | · | -1.6 | -2.1 | 70.4*
O=C(CSCC(=O)NC1CCCC1)Nc1ccccc1 | -1.5 | -5.2 | 5.6 | 2.1 | 3.1 | ·
CC1(C(=O)NS(=O)(=O)c2cccc(C#N)c2)CCN1C(=O)C1CCCCC1 (stereo not drawn) | 35.3* | · | · | -4.0 | -0.2 | -0.1
CCc1cccc2c1NC1(CCCC1)CC2C (stereo not drawn) | -4.1 | -0.8 | -4.6 | -1.4 | -1.0 | -7.2
Cc1ccc(-c2ccnc(-c3ccc(O)cc3)n2)cc1 | 28.2 | 22.1 | -11.4 | -6.0 | 6.7 | ·
SMILES | Wnt bcat act | MITF TRPM1 HTS | PfHsp90 yeast 2 | Vif inh | Glyco luc inh | esBAF inh
CO[C@H]1CN(C)C(=O)c2cc(NC(=O)Nc3ccc4c(c3)OCO4)ccc2OC[C@H](C)NC[C@H]1C | · | · | · | · | · | 44.0*
C/C(CC(=O)NCc1ccccc1Cl)=N/NC(=O)c1ccccn1 | -0.6 | 11.5 | 0.0 | 34.2 | 1.0 | 44.4*
CC1CCCN(C(=O)CSc2nnc(-c3cccs3)o2)C1 (stereo not drawn) | 13.5 | 89.1* | -6.0 | 10.2 | -3.9 | 14.7
CCC(=O)N1C[C@@H](C)[C@@H](OC)CN(C)C(=O)c2cc(NC(=O)Nc3ccccc3)ccc2OC[C@H]1C | · | · | · | · | · | -2.6
C[C@@H]1CN([C@H](C)CO)C(=O)Cc2cc(NC(=O)Nc3cccc4ccccc34)ccc2O[C@H]1CN(C)CC1CC1 | · | · | · | · | · | -3.7
CCCn1c(-c2ccc[nH]c2=O)nc2cc(C)c(C)cc21 | 62.5* | 29.9 | 1.1 | -0.9 | 0.7 | ·
O=C(CNC(=O)c1ccco1)Nc1ccc(Br)cc1 | 17.9 | 43.9 | -8.5 | -5.2 | 3.5 | 42.4*
O=C(Nc1cccc(Cl)c1)N[C@H]1CC[C@H](CCNC(=O)C2CCC2)O[C@@H]1CO | · | · | · | · | · | 2.1
Cc1ccc(CC(=O)O/N=C(\N)c2ccccn2)cc1 | 40.3* | 27.8 | -3.8 | -4.8 | -3.9 | 14.9
Cc1ccc(NC(=O)CCc2nnc3ccc(N4CCN(C)CC4)nn23)cc1F | -2.3 | 2.5 | 3.1 | -21.5 | 1.5 | 4.7
CC(C)(C)NC(=O)Nc1ccc2nccnc2c1 | · | 58.5 | -5.8 | -7.6 | -1.6 | 51.6*
O=C(c1ccccc1[N+](=O)[O-])N(CCc1ccccc1)Cc1ccccc1 | -3.5 | -2.7 | -2.6 | -3.8 | -2.8 | 0.7
O=C(c1cc2cc(Cl)ccc2oc1=O)N1CCOCC1 | · | -0.5 | 9.0 | -3.7 | 0.8 | -13.4
O=C(c1cc(Br)c(Br)s1)N1CCc2ccccc2C1 | 7.6 | 14.6 | -11.3 | 4.7 | -4.0 | 42.2*
CCOC(=O)c1sc(Nc2ccccc2)nc1C | · | 94.2* | 3.0 | 1.9 | -2.4 | 77.5*
CCOC(=O)C1(Cc2cccc(OC)c2)CCCN(C(=O)CCN2CCCO2)C1 (stereo not drawn) | 21.6 | 75.7 | 13.8 | 17.7 | 0.6 | 68.3*
C[C@@H]1CN([C@H](C)CO)C(=O)Cc2cc(NC(=O)C3CCCCC3)ccc2O[C@@H]1CN(C)S(=O)(=O)c1cccs1 | · | · | · | · | · | 2.2
O=C(NCCc1ccccc1)c1nccc2ccccc12 | 28.9 | 80.7* | -12.0 | -5.0 | -2.1 | 80.2*
CC1=C/C(=C(\c2ccc(O)c(C)c2)c2ccccc2S(=O)(=O)O)C=CC1=O | 0.1 | -15.0 | -2.5 | -4.1 | 0.3 | 1.1
